Test results from PubChem BioAssay (NCI).
This is part of a sample that, as a whole, favours compounds with a hit. Of some 83,000 tested, about 20% had one in any assay.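 Step 1: grow cells in 96-well plates. Step 2: add test compound at a single concentration. Step 3: incubate 48 h. Step 4: record percent growth.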 Activity calls are given as the source filed them. The calls were made as follows: active = growth percent below 10; inactive = the rest.

What was measured:
Experiment in all cases: NCI-60 one-dose screen, 48 h (100 = growth as untreated, 0 = no growth, -100 = all killed)
Settings in all cases: 10 µM unless noted
NCI-H23 lung = system: NCI-H23 lung
NCI-H226 lung = system: NCI-H226 lung
NCI-H322M lung = system: NCI-H322M lung
HOP-62 NSCLC = system: HOP-62 NSCLC
NCI-H460 lung = system: NCI-H460 lung
NCI-H522 lung = system: NCI-H522 lung
A549/ATCC NSCLC = system: A549/ATCC NSCLC
786-0 renal = system: 786-0 renal
COLO 205 colon = system: COLO 205 colon
DU-145 prostate = system: DU-145 prostate
K-562 leukemia = system: K-562 leukemia
MALME-3M melanoma = system: MALME-3M melanoma
MDA-MB-231 breast = system: MDA-MB-231 breast
RXF 393 renal = system: RXF 393 renal
SF-268 CNS = system: SF-268 CNS
SF-295 CNS = system: SF-295 CNS
SF-539 CNS = system: SF-539 CNS
UACC-257 melanoma = system: UACC-257 melanoma
M14 melanoma = system: M14 melanoma
HOP-92 NSCLC = system: HOP-92 NSCLC

Measured: growth

Cc1nc2ccccc2c(/C=C/c2ccc(C(F)(F)F)cc2)c1C(=O)/C=C/c1ccccc1
inactive: NCI-H322M lung 20.5% | SF-268 CNS 33.4%
active: NCI-H23 lung -12.9% | NCI-H226 lung -0.692% | HOP-62 NSCLC -34.8% | NCI-H460 lung -74.9% | NCI-H522 lung -61.9% | A549/ATCC NSCLC 6.27% | 786-0 renal -14.1% | COLO 205 colon -54.6% | DU-145 prostate -43.6% | K-562 leukemia 4.16% | MALME-3M melanoma -65.2% | MDA-MB-231 breast -39.9% | RXF 393 renal -82.9% | SF-295 CNS -45.3% | SF-539 CNS -83.6% | UACC-257 melanoma -25.5% | M14 melanoma -25.9%

COc1cc2c(c(OC)c1OC)C(=O)N[C@@H]1[C@@H](O)[C@@H](O)[C@H](O)C[C@@H]21
inactive: NCI-H23 lung 106% | NCI-H226 lung 102% | NCI-H322M lung 104% | HOP-62 NSCLC 102% | NCI-H460 lung 110% | NCI-H522 lung 97.7% | A549/ATCC NSCLC 98.4% | 786-0 renal 94.9% | COLO 205 colon 108% | DU-145 prostate 110% | K-562 leukemia 96.6% | MALME-3M melanoma 108% | MDA-MB-231 breast 106% | RXF 393 renal 102% | SF-268 CNS 103% | SF-295 CNS 98.3% | SF-539 CNS 100% | UACC-257 melanoma 100% | M14 melanoma 98.5%

COc1ccc(-c2nnc(SCC(=O)Nc3ccc(/C(C)=N\O)cc3)n2-c2ccccc2)cc1OC
inactive: NCI-H23 lung 68.8% | NCI-H226 lung 81.9% | NCI-H322M lung 75.7% | NCI-H460 lung 102% | A549/ATCC NSCLC 70.7% | 786-0 renal 64.5% | COLO 205 colon 99.1% | DU-145 prostate 88.3% | K-562 leukemia 105% | MALME-3M melanoma 61.8% | MDA-MB-231 breast 47.9% | RXF 393 renal 32.3% | SF-268 CNS 30.6% | SF-295 CNS 39.1% | SF-539 CNS 43% | UACC-257 melanoma 91.8% | M14 melanoma 89.9%
active: HOP-62 NSCLC -26.4% | HOP-92 NSCLC -8.56%

N#CC(C#N)N=Nc1ccc(Cl)cc1Cl
inactive: NCI-H23 lung 86.2% | NCI-H226 lung 97.7% | NCI-H322M lung 107% | HOP-62 NSCLC 80.7% | NCI-H460 lung 105% | NCI-H522 lung 39.3% | A549/ATCC NSCLC 105% | 786-0 renal 91.2% | COLO 205 colon 67.2% | DU-145 prostate 80.8% | K-562 leukemia 40.7% | MALME-3M melanoma 77.3% | MDA-MB-231 breast 68.2% | RXF 393 renal 116% | SF-268 CNS 103% | SF-295 CNS 100% | SF-539 CNS 74.7% | UACC-257 melanoma 87.3% | M14 melanoma 81.8%

O=C(/C=C/c1cccc(Cl)c1)c1cccc(OCCCCOc2cccc(C(=O)/C=C/c3cccc(Cl)c3)c2)c1
inactive: NCI-H23 lung 89.3% | NCI-H226 lung 99.7% | NCI-H322M lung 92.2% | HOP-62 NSCLC 107% | NCI-H460 lung 98.7% | HOP-92 NSCLC 78.6% | A549/ATCC NSCLC 85.4% | 786-0 renal 98.8% | COLO 205 colon 76% | DU-145 prostate 97.4% | K-562 leukemia 91.4% | MALME-3M melanoma 96.8% | MDA-MB-231 breast 97.1% | RXF 393 renal 89.9% | SF-268 CNS 96.6% | SF-295 CNS 103% | SF-539 CNS 96.6% | UACC-257 melanoma 89.7% | M14 melanoma 85.5%

N#Cc1nc2c(S(=O)(=O)c3ccccc3)c(N)n(Cc3cccnc3)c2nc1C#N
inactive: NCI-H23 lung 88.5% | NCI-H226 lung 97.7% | NCI-H322M lung 91.7% | NCI-H460 lung 113% | A549/ATCC NSCLC 90.1% | 786-0 renal 106% | COLO 205 colon 92.3% | DU-145 prostate 90.6% | K-562 leukemia 51.6% | MALME-3M melanoma 78.1% | MDA-MB-231 breast 84.7% | RXF 393 renal 59.7% | SF-268 CNS 52.2% | SF-295 CNS 92.7% | SF-539 CNS 58.7% | UACC-257 melanoma 80.3% | M14 melanoma 142%
active: HOP-62 NSCLC -8.31% | HOP-92 NSCLC -14.8%

CCN(CC)CCCNCc1cc(-c2ccccc2)nc2cc(Cl)ccc12
active: 786-0 renal -27.6% | K-562 leukemia -17.3% | MALME-3M melanoma -66.4% | UACC-257 melanoma -76.8% | M14 melanoma -95.3%
inactive: NCI-H23 lung 68.6% | NCI-H226 lung 140% | NCI-H322M lung 75.5% | HOP-62 NSCLC 78.1% | NCI-H460 lung 43.3% | NCI-H522 lung 44.2% | A549/ATCC NSCLC 57.4% | COLO 205 colon 51.2% | DU-145 prostate 78.3% | MDA-MB-231 breast 22.1% | RXF 393 renal 77.2% | SF-268 CNS 38.2% | SF-295 CNS 79.9% | SF-539 CNS 40.4%

O=C1Nc2ccccc2C2c3cccn3-c3ccccc3N12 (stereo not given)
inactive: NCI-H23 lung 81% | NCI-H226 lung 89.5% | NCI-H322M lung 83% | HOP-62 NSCLC 58.2% | NCI-H460 lung 88.9% | HOP-92 NSCLC 57.8% | A549/ATCC NSCLC 61.7% | 786-0 renal 87.8% | COLO 205 colon 60.5% | DU-145 prostate 94.8% | K-562 leukemia 23.9% | MALME-3M melanoma 71.7% | MDA-MB-231 breast 47.1% | RXF 393 renal 51.7% | SF-268 CNS 79% | SF-295 CNS 78.6% | SF-539 CNS 83.2% | UACC-257 melanoma 77.6% | M14 melanoma 53%

N=C(N)c1ccc(-c2ccc(-c3ccc(Cl)cc3Cl)s2)cc1F
active: NCI-H322M lung -43.8% | HOP-62 NSCLC -0.426% | NCI-H460 lung -72.4% | NCI-H522 lung -44.2% | A549/ATCC NSCLC -55.8% | 786-0 renal -78.8% | COLO 205 colon -47.2% | DU-145 prostate -82.4% | K-562 leukemia -22.6% | MALME-3M melanoma -2.93% | MDA-MB-231 breast -79.5% | SF-268 CNS 1.95% | SF-295 CNS -79.5% | SF-539 CNS -95.4% | M14 melanoma -15.1%
inactive: NCI-H23 lung 18.9% | NCI-H226 lung 93.2% | RXF 393 renal 50.1% | UACC-257 melanoma 18.6%

O=C1OCC2=C1C(c1cccc(C(F)(F)F)c1)c1cc3c(cc1N2CCO)OCO3 (stereo not given)
inactive: NCI-H23 lung 29.5% | NCI-H226 lung 66% | NCI-H322M lung 42.4% | HOP-62 NSCLC 33% | NCI-H460 lung 13% | HOP-92 NSCLC 51.4% | A549/ATCC NSCLC 28.9% | 786-0 renal 28.5% | DU-145 prostate 10.7% | MALME-3M melanoma 63.9% | MDA-MB-231 breast 44% | SF-268 CNS 47.6% | UACC-257 melanoma 74.2%
active: COLO 205 colon -2.39% | K-562 leukemia 9.02% | RXF 393 renal 1.92% | SF-295 CNS -2.78% | SF-539 CNS -3.02% | M14 melanoma 2.33%

COc1ccc2cc(-c3cnc4nonc4n3)ccc2c1
inactive: NCI-H23 lung 30.6% | NCI-H226 lung 52.6% | NCI-H322M lung 54.5% | HOP-62 NSCLC 37.4% | NCI-H460 lung 74.4% | A549/ATCC NSCLC 36% | 786-0 renal 41.4% | COLO 205 colon 16.8% | DU-145 prostate 62.9% | K-562 leukemia 13.6% | MALME-3M melanoma 48.3% | MDA-MB-231 breast 76.4% | RXF 393 renal 23.4% | SF-268 CNS 36.6% | SF-295 CNS 31.4% | UACC-257 melanoma 42% | M14 melanoma 10.7%
active: NCI-H522 lung 7.22% | SF-539 CNS -16%

O=C1/C(=C/c2ccccc2)CN(C(=O)c2cccnc2)C/C1=C\c1ccccc1
active: NCI-H23 lung -30.5% | NCI-H226 lung -43.7% | HOP-62 NSCLC 0.894% | NCI-H460 lung -35.1% | NCI-H522 lung -25.4% | 786-0 renal -53.8% | COLO 205 colon -29.5% | K-562 leukemia 2.62% | MDA-MB-231 breast 3.84% | RXF 393 renal -64.1% | SF-295 CNS -8.61% | SF-539 CNS -4.29% | M14 melanoma -41.5%
inactive: NCI-H322M lung 34.1% | A549/ATCC NSCLC 17.2% | DU-145 prostate 14.5% | MALME-3M melanoma 23.9% | SF-268 CNS 17.4% | UACC-257 melanoma 23.9%

O=c1nc(Nc2nc3ccccc3s2)[nH]c(=O)c2ccccc12
inactive: NCI-H23 lung 99.1% | NCI-H226 lung 92.8% | NCI-H322M lung 105% | HOP-62 NSCLC 91.2% | NCI-H460 lung 103% | NCI-H522 lung 96.8% | A549/ATCC NSCLC 106% | 786-0 renal 96% | COLO 205 colon 112% | DU-145 prostate 106% | K-562 leukemia 95.9% | MALME-3M melanoma 99.7% | MDA-MB-231 breast 98.3% | RXF 393 renal 98.1% | SF-268 CNS 102% | SF-295 CNS 99.3% | SF-539 CNS 97.5% | UACC-257 melanoma 107% | M14 melanoma 101%

O=P(O)(O)OCC1OC(n2cnc3c(NCc4ccccc4)ncnc32)C(O)C1O (stereo not given)
active: NCI-H522 lung 0.67% | DU-145 prostate -50.3% | RXF 393 renal -0.932% | SF-539 CNS 6.39%
inactive: NCI-H23 lung 17.8% | NCI-H226 lung 21.1% | NCI-H322M lung 33.6% | HOP-62 NSCLC 29.9% | HOP-92 NSCLC 22.3% | A549/ATCC NSCLC 55.1% | 786-0 renal 21.3% | COLO 205 colon 11.2% | K-562 leukemia 60.8% | MALME-3M melanoma 80.9% | MDA-MB-231 breast 10.6% | SF-268 CNS 36.3% | SF-295 CNS 52.4% | UACC-257 melanoma 115% | M14 melanoma 29.4%

Cn1cc(-c2csc(-c3cn(C(=O)OC(C)(C)C)c4ccccc34)n2)c2ccnc(Cl)c21
inactive: NCI-H23 lung 57.1% | NCI-H226 lung 46.4% | NCI-H322M lung 85.3% | HOP-62 NSCLC 72.4% | HOP-92 NSCLC 58.5% | NCI-H522 lung 50% | A549/ATCC NSCLC 26.8% | 786-0 renal 67.2% | COLO 205 colon 39.8% | DU-145 prostate 74.1% | K-562 leukemia 68.1% | MALME-3M melanoma 90% | MDA-MB-231 breast 38.3% | RXF 393 renal 63.6% | SF-268 CNS 71.8% | SF-295 CNS 62.4% | SF-539 CNS 68.3% | UACC-257 melanoma 59.5% | M14 melanoma 79%
